Data published in PubChem BioAssay (NCI).
The panel holds about 83,000 compounds, 20% with a hit somewhere; the sample as a whole holds those more often.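 Note: values are percent growth. 100 is the growth of untreated cells, values between 100 and 0 indicate rising inhibition; between -100 and 0 indicates cell death.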 The source made the active and inactive calls. Rule for the calls: active = growth percent below 10; inactive = the rest.

Legend:
Experiment in all cases: NCI-60 one-dose screen, 48 h (100 = growth as untreated, 0 = no growth, -100 = all killed)
Conditions in all cases: 10 µM unless noted
SR leukemia = system: SR leukemia
RPMI-8226 leukemia = system: RPMI-8226 leukemia
OVCAR-8 ovarian = system: OVCAR-8 ovarian
OVCAR-5 ovarian = system: OVCAR-5 ovarian
OVCAR-4 ovarian = system: OVCAR-4 ovarian
SK-OV-3 ovarian = system: SK-OV-3 ovarian
IGROV1 ovarian = system: IGROV1 ovarian
NCI/ADR-RES ovarian = system: NCI/ADR-RES ovarian
T-47D breast = system: T-47D breast
BT-549 breast = system: BT-549 breast
MDA-MB-435 melanoma = system: MDA-MB-435 melanoma
SW-620 colon = system: SW-620 colon
HCT-116 colon = system: HCT-116 colon
KM12 colon = system: KM12 colon
OVCAR-3 ovarian = system: OVCAR-3 ovarian
HS 578T breast = system: HS 578T breast
MCF7 breast = system: MCF7 breast
HCC-2998 colon = system: HCC-2998 colon

Measured: growth

N#CCCN1C(=O)CCC1C(=O)O (stereo not given)
inactive: SR leukemia 92.9% | RPMI-8226 leukemia 95.2% | OVCAR-8 ovarian 98.1% | OVCAR-5 ovarian 105% | OVCAR-4 ovarian 114% | SK-OV-3 ovarian 145% | IGROV1 ovarian 107% | NCI/ADR-RES ovarian 119% | T-47D breast 121% | BT-549 breast 107% | MDA-MB-435 melanoma 110% | SW-620 colon 96.6% | HCT-116 colon 97.6% | KM12 colon 103%

O=[N+]([O-])c1ccc(-c2nc(N(CCO)CCO)c3ccccc3n2)o1
active: SR leukemia 2.69% | RPMI-8226 leukemia 4.26% | OVCAR-8 ovarian 1.65% | OVCAR-5 ovarian -5.6% | OVCAR-4 ovarian -25.7% | SK-OV-3 ovarian -4.36% | OVCAR-3 ovarian -34.3% | HS 578T breast -41.8% | NCI/ADR-RES ovarian 5.04% | T-47D breast 8.21% | BT-549 breast -88.5% | MDA-MB-435 melanoma -85.5% | SW-620 colon -8.14% | MCF7 breast 0.425% | HCT-116 colon -7.95% | HCC-2998 colon -93.2% | KM12 colon -29.1%

O=C(O)CCCCCNC(=O)OCc1ccccc1
inactive: SR leukemia 98% | RPMI-8226 leukemia 81.5% | OVCAR-8 ovarian 112% | OVCAR-5 ovarian 97.7% | OVCAR-4 ovarian 98.5% | SK-OV-3 ovarian 106% | IGROV1 ovarian 93.9% | NCI/ADR-RES ovarian 110% | T-47D breast 97.6% | MDA-MB-435 melanoma 99.8% | SW-620 colon 95.2% | MCF7 breast 93.6% | HCT-116 colon 92.9% | HCC-2998 colon 105% | KM12 colon 101%

COc1cccc(N=CNc2cccc(OC)c2)c1
inactive: SR leukemia 93.6% | RPMI-8226 leukemia 92% | OVCAR-8 ovarian 104% | OVCAR-5 ovarian 103% | SK-OV-3 ovarian 103% | IGROV1 ovarian 96.7% | OVCAR-3 ovarian 102% | HS 578T breast 105% | T-47D breast 92% | BT-549 breast 101% | MDA-MB-435 melanoma 102% | SW-620 colon 98.5% | MCF7 breast 92.2% | HCT-116 colon 92.2% | HCC-2998 colon 98.9% | KM12 colon 87.8%

CC12CCC3c4ccc(O)cc4CCC3C1CCC2=O (stereo not given)
inactive: SR leukemia 67.4% | RPMI-8226 leukemia 98.8% | OVCAR-8 ovarian 100% | OVCAR-5 ovarian 112% | OVCAR-4 ovarian 106% | SK-OV-3 ovarian 117% | OVCAR-3 ovarian 112% | HS 578T breast 104% | NCI/ADR-RES ovarian 111% | T-47D breast 103% | BT-549 breast 89.2% | MDA-MB-435 melanoma 112% | SW-620 colon 110% | MCF7 breast 128% | HCT-116 colon 95.3% | HCC-2998 colon 102% | KM12 colon 109%

CCCCCC#CC(=O)O
inactive: SR leukemia 97.7% | RPMI-8226 leukemia 99.7% | OVCAR-8 ovarian 98.3% | OVCAR-5 ovarian 105% | OVCAR-4 ovarian 103% | SK-OV-3 ovarian 102% | IGROV1 ovarian 100% | NCI/ADR-RES ovarian 119% | T-47D breast 85.2% | BT-549 breast 64.1% | MDA-MB-435 melanoma 107% | SW-620 colon 104% | MCF7 breast 95.4% | HCT-116 colon 112% | HCC-2998 colon 113% | KM12 colon 121%

C=CC1=NC(C)(C)CC(C)O1 (stereo not given)
inactive: SR leukemia 113% | RPMI-8226 leukemia 105% | OVCAR-8 ovarian 113% | OVCAR-5 ovarian 104% | OVCAR-4 ovarian 98.6% | SK-OV-3 ovarian 108% | OVCAR-3 ovarian 113% | HS 578T breast 107% | NCI/ADR-RES ovarian 112% | T-47D breast 92.2% | BT-549 breast 109% | MDA-MB-435 melanoma 94.7% | SW-620 colon 104% | MCF7 breast 93.4% | HCT-116 colon 107% | HCC-2998 colon 110% | KM12 colon 109%

CCOC(=O)c1c[nH][nH]c1=O
inactive: SR leukemia 109% | RPMI-8226 leukemia 93% | OVCAR-8 ovarian 105% | OVCAR-5 ovarian 94.8% | OVCAR-4 ovarian 101% | SK-OV-3 ovarian 110% | OVCAR-3 ovarian 112% | HS 578T breast 119% | NCI/ADR-RES ovarian 98.4% | T-47D breast 103% | BT-549 breast 106% | MDA-MB-435 melanoma 104% | SW-620 colon 104% | MCF7 breast 92.4% | HCT-116 colon 102% | HCC-2998 colon 98.5% | KM12 colon 111%

OCc1cccnc1
inactive: SR leukemia 95.1% | RPMI-8226 leukemia 102% | OVCAR-8 ovarian 95.2% | OVCAR-5 ovarian 99.6% | OVCAR-4 ovarian 115% | SK-OV-3 ovarian 107% | OVCAR-3 ovarian 114% | HS 578T breast 97.2% | NCI/ADR-RES ovarian 115% | T-47D breast 106% | MDA-MB-435 melanoma 97.2% | SW-620 colon 102% | MCF7 breast 94% | HCT-116 colon 107% | HCC-2998 colon 107% | KM12 colon 105%

CC(C)c1ncc([N+](=O)[O-])n1C
inactive: SR leukemia 106% | RPMI-8226 leukemia 102% | OVCAR-8 ovarian 97.5% | OVCAR-5 ovarian 103% | OVCAR-4 ovarian 117% | SK-OV-3 ovarian 112% | OVCAR-3 ovarian 125% | HS 578T breast 80.1% | NCI/ADR-RES ovarian 108% | T-47D breast 101% | BT-549 breast 103% | MDA-MB-435 melanoma 136% | SW-620 colon 98% | MCF7 breast 97.2% | HCT-116 colon 107% | HCC-2998 colon 105% | KM12 colon 111%

Cc1c(Cl)cccc1NC(=S)NC(=O)c1ccccc1
inactive: SR leukemia 88.4% | RPMI-8226 leukemia 73.6% | OVCAR-8 ovarian 92.2% | OVCAR-5 ovarian 109% | SK-OV-3 ovarian 95.2% | IGROV1 ovarian 118% | OVCAR-3 ovarian 103% | HS 578T breast 109% | NCI/ADR-RES ovarian 104% | T-47D breast 64.8% | BT-549 breast 115% | MDA-MB-435 melanoma 101% | SW-620 colon 106% | MCF7 breast 53.3% | HCT-116 colon 106% | KM12 colon 89.6%

O=C1C=CC(=O)C2=C1CCCC2
inactive: SR leukemia 68.1% | RPMI-8226 leukemia 72.4% | OVCAR-8 ovarian 95.1% | OVCAR-5 ovarian 108% | OVCAR-4 ovarian 88% | SK-OV-3 ovarian 89.4% | IGROV1 ovarian 80.5% | NCI/ADR-RES ovarian 94.8% | T-47D breast 85.3% | BT-549 breast 91.6% | MDA-MB-435 melanoma 102% | MCF7 breast 70.6% | HCT-116 colon 91.8% | HCC-2998 colon 123% | KM12 colon 92.3%

COc1cc(-c2ccc(NC(=O)CC(C)=O)c(OC)c2)ccc1NC(=O)CC(C)=O
inactive: SR leukemia 93.7% | RPMI-8226 leukemia 95.2% | OVCAR-8 ovarian 94.8% | OVCAR-5 ovarian 98.3% | SK-OV-3 ovarian 101% | IGROV1 ovarian 112% | OVCAR-3 ovarian 110% | HS 578T breast 117% | NCI/ADR-RES ovarian 95.2% | T-47D breast 108% | BT-549 breast 83.6% | MDA-MB-435 melanoma 105% | SW-620 colon 104% | MCF7 breast 106% | HCT-116 colon 105% | HCC-2998 colon 100% | KM12 colon 106%

CC1CC2C3CCC4=CC(=O)CCC4(C)C3CCC2(C)C1(O)C(=O)CO (stereo not given)
inactive: SR leukemia 107% | RPMI-8226 leukemia 77.1% | OVCAR-8 ovarian 105% | OVCAR-5 ovarian 104% | SK-OV-3 ovarian 102% | IGROV1 ovarian 117% | OVCAR-3 ovarian 132% | HS 578T breast 123% | NCI/ADR-RES ovarian 114% | T-47D breast 103% | MDA-MB-435 melanoma 115% | SW-620 colon 113% | MCF7 breast 99.8% | HCT-116 colon 109% | HCC-2998 colon 104% | KM12 colon 119%

C/C(=N\N=C(/C)c1cccc([N+](=O)[O-])c1)c1cccc([N+](=O)[O-])c1
inactive: SR leukemia 86.4% | RPMI-8226 leukemia 87.7% | OVCAR-8 ovarian 79.6% | OVCAR-5 ovarian 97.9% | OVCAR-4 ovarian 42.1% | IGROV1 ovarian 104% | OVCAR-3 ovarian 58.1% | HS 578T breast 78.8% | NCI/ADR-RES ovarian 93.9% | BT-549 breast 46.6% | MDA-MB-435 melanoma 98.9% | SW-620 colon 101% | MCF7 breast 86.8% | HCT-116 colon 89.8% | HCC-2998 colon 98% | KM12 colon 97.9%

CCN(CC)CCCC(C)NC(=S)N/N=C(\C)c1ccccn1 (stereo not given)
inactive: SR leukemia 17.7% | RPMI-8226 leukemia 58.9% | OVCAR-8 ovarian 36.1% | OVCAR-5 ovarian 55.1% | SK-OV-3 ovarian 52.3% | IGROV1 ovarian 32.3% | OVCAR-3 ovarian 51% | HS 578T breast 92.6% | NCI/ADR-RES ovarian 93.7% | T-47D breast 56.7% | BT-549 breast 65.5% | MDA-MB-435 melanoma 54.8% | SW-620 colon 47.5% | MCF7 breast 25.7% | HCT-116 colon 23.9% | HCC-2998 colon 56.8% | KM12 colon 36.4%

CC1(c2ccccc2)CO1 (stereo not given)
inactive: SR leukemia 104% | RPMI-8226 leukemia 103% | OVCAR-8 ovarian 102% | OVCAR-5 ovarian 97.5% | SK-OV-3 ovarian 107% | IGROV1 ovarian 100% | OVCAR-3 ovarian 114% | HS 578T breast 97.4% | NCI/ADR-RES ovarian 113% | T-47D breast 109% | BT-549 breast 112% | MDA-MB-435 melanoma 113% | SW-620 colon 108% | MCF7 breast 103% | HCT-116 colon 101% | HCC-2998 colon 111% | KM12 colon 108%

Nc1ncnc2c1ncn2C1OC(CO)C2OC21 (stereo not given)
inactive: SR leukemia 112% | RPMI-8226 leukemia 103% | OVCAR-8 ovarian 98.7% | OVCAR-4 ovarian 109% | SK-OV-3 ovarian 105% | IGROV1 ovarian 111% | OVCAR-3 ovarian 106% | HS 578T breast 98.9% | NCI/ADR-RES ovarian 110% | T-47D breast 84.7% | BT-549 breast 110% | MDA-MB-435 melanoma 111% | SW-620 colon 99.5% | MCF7 breast 93.6% | HCT-116 colon 108% | HCC-2998 colon 105% | KM12 colon 109%

C=C(C)[C@@H]1CC[C@]2(CO)CC[C@]3(C)[C@H](CC[C@@H]4[C@@]5(C)CC[C@H](O)C(C)(C)[C@@H]5CC[C@]43C)[C@@H]12
inactive: SR leukemia 42.6% | RPMI-8226 leukemia 41.2% | OVCAR-4 ovarian 33.7% | SK-OV-3 ovarian 41.3% | IGROV1 ovarian 35.9% | OVCAR-3 ovarian 64.5% | T-47D breast 32.2% | BT-549 breast 49.3% | MDA-MB-435 melanoma 77.9% | SW-620 colon 54.6% | MCF7 breast 42.9% | KM12 colon 49.1%
active: OVCAR-5 ovarian -21.9% | NCI/ADR-RES ovarian -43.6% | HCT-116 colon 1.87%

CCCCNc1ccc(-c2ccc(NCCCC)cc2)cc1
inactive: SR leukemia 44.1% | OVCAR-8 ovarian 82.1% | OVCAR-5 ovarian 90.3% | OVCAR-4 ovarian 63.5% | SK-OV-3 ovarian 94.5% | IGROV1 ovarian 78% | OVCAR-3 ovarian 67.8% | HS 578T breast 84.2% | NCI/ADR-RES ovarian 79.3% | T-47D breast 45.9% | BT-549 breast 31.1% | MDA-MB-435 melanoma 40.8% | SW-620 colon 78.6% | MCF7 breast 34.3% | HCT-116 colon 55.3% | HCC-2998 colon 94.7% | KM12 colon 56.9%
